# Measurements reported in PubChem BioAssay (NCATS).
# Active and inactive are the calls of the source. Calls come from the whole dose curve; as a rule, active = well fitted curve in the direction sought with a large enough effect; inconclusive = small, poorly fitted or top-dose-only effect, or effect the other way, or another doubt; inactive = no such curve, though single readings can be large or run the other way.
# Assay: qHTS for inhibitors of adenylyl cyclases using a fission yeast platform: a pilot screen against the NCATS LOPAC library (AID 1347410)
# Settings: S. pombe CHP2027, fbp1-GFP fluorescence, 18 h, yeast expressing mammalian AC9 and human GNAS; series mostly up to 57.5 µM
# Text: PI: Charles S. Hoffman Ph.D
# Boston College, 140 Commonwealth Ave., Chestnut Hill, MA
# Assay Development and Screening Technology Laboratory (ADST)
# National Center for Advancing Translational Sciences (NCATS), Rockville, MD
# National Institute of Health (NIH), Bethesda, Maryland
# The fission yeast Schizosaccharomyces pombe uses a cAMP signaling pathway to link glucose-sensing to Protein Kinase A activity in order to regulate cell growth, sexual development, gluconeogenesis, and exit from stationary phase. Here, we describe the successful functional expression of all ten mammalian adenylyl cyclase (AC) genes, along with the human GNAS G-alpha gene in this organism. By measuring expression of a PKA-repressed fbp1-GFP reporter together with direct measurements of intracellular cAMP levels, one can detect both basal AC activity from all ten AC genes as well as GNAS-stimulated activity from eight of the nine transmembrane ACs (tmACs; AC2-AC9).
# Further confirmation and validation of active compounds lead to the identification of diphenyleneiodonium chloride (DPI) as an inhibitor of basal AC activity. This fluorescence based fbp1-GFP-GNAS screening technology could facilitate the development of therapeutic compounds that target GNAS or the ACs, an area in which there is significant unmet need.
# The gain-of-signal output is not substantially affected by cytotoxic compounds within the library.
# Getz RA, et al., A fission yeast platform for heterologous expression of mammalian adenylyl cyclases and high throughput screening, Cellular Signaling, 2019, 60: 114-121. doi.org/10.1016/j.cellsig.2019.04.010.
# PROTOCOL TABLE (as described by Inglese J, Shamu CE and Guy RK. 2007)
# SEQUENCE No. (e.g., 1, 2, 3, etc.); […] (e.g., Cells, Incubation, Reagent, etc.); VALUE; DESCRIPTION.
# 1; Dispense growth medium; 2 uL; black, clear bottom, low base, 1536-well Aurora assay plate.
# 2; Compounds and control; 23 nL; Kalypsis pin tool (Wako USA) equipped with a 1536-well pin head to transfer to the assay plates.
# 3; Dispense yeast cells; 2 uL; CHP2027 cells.
# 4; Incubation; 18 hours (dark at 30C); Non-humidified microbial incubator.
# 5; Detector; 425V; Fluorescence; laser scanning cytometry.
# NOTES (numbers refer to Sequence numbers above)
# 1. S. pombe growth medium EMM containing histidine, lysine, and uracil was initially dispensed into the assay plate to avoid yeast contamination using a Multidrop Combi dispenser (Thermo Fisher Scientific).
# 2. 10 mM stock solution of DPI (Sigma-Aldrich D2926) dissolved in DMSO was used as a 16-point dose response positive control, while 1.11 mM DPI stock solution was used as a single point max response positive control. Solvent DMSO was used as the negative control. Control DPI was transferred as a single-dose (column 3; rows 1-32; 1.11 mM stock), and multi-dose (column 4; rows 1-32; 10mM stock; 1:1.5 dilution; 16pnt titration) positive controls. Vehicle control DMSO was pinned into column 1-2, rows 1-32. Lopac compounds were pinned into columns 5-48 resulting to a final concentration range 57 µM to 78.4 nMControl DPI stock (10 mM) was prepared by dissolving 10 mg in 3.18 mL DMSO; while 1.11 mM DPI stock was prepared by mixing 100 uL of 10 mM DPI with 800 uL DMSO. To create the control plates, we initially start with a 384-well compound working plate. With a repeater pipette, (a.) 16 uL/well of 1.11 mM DPI was added to column 3; (b.) 16 uL/well of DMSO was added into rows 2-16 of column 4; (c.) 50 uL/well of DPI added to rows 1 and 2 of column 4; (d.) 32 uL serial dilution (two-thirds-fold) from rows 2 to 16 of column 4 with manual pipette. From the 384-well compound working plate, 7 uL of respective control compound was transferred to respective columns of the 1536-well compound plate using a multichannel pipette.
# 3. S. pombe CHP2027 (AC9-GNAS-PDE4D2) expressing fbp1-GFP cells were grown at 30C in EMM medium containing histidine, lysine, and uracil. […]
row,SMILES,outcome
1,O=C(Nc1ccc2[nH]ncc2c1)C1CCC1,inactive
2,c1cnc2c(c1)ccc1cccnc12,inactive
3,O=C(CCc1ccncc1)NNC(=O)N1Cc2ccccc2Oc2ccc(Cl)cc21,inactive
4,O=c1cc(-c2ccccc2)oc2c(O)c(O)ccc12,inactive
5,CC(N)C(=O)OC(C)(C)Cc1ccc(Cl)cc1 (stereo not given),inactive
6,CCCCN(CC)c1nc(C)nc2c1c(C)cn2-c1c(C)cc(C)cc1C,inactive
7,CC(C)(C=O)Cc1cc(C(C)(C)C)c(O)c(C(C)(C)C)c1,inactive
8,O=C1C(SCCO)=C(SCCO)C(=O)c2ccccc21,inactive
9,O=C(c1cc(O)c(O)c([N+](=O)[O-])c1)c1ccccc1F,inactive
10,COc1cccc(C(=O)NCCN2CCN(c3ccc(Cl)cc3)CC2)c1,inactive
11,S=C(S)OC1CC2CC1C1CCCC21 (stereo not given),inactive
12,COC(=O)c1c(C)[nH]c(C)c1C(=O)c1ccccc1Cc1ccccc1,inactive
13,N.N.N.N.N.N.N.N.N.N.N.N.N.N.O.O.[Ru+4].[Ru+5].[Ru+5],inactive
14,Cc1ccc(O)c(N=Nc2ccccc2)n1,inactive
15,CC(C)(C)c1ccc(S(=O)(=O)/C=C/C#N)cc1,inactive
16,O=C(c1ccc(OCCCc2cnc[nH]2)cc1)C1CC1,inactive
17,CCCN(CC1CC1)c1nc(C)nc(Nc2c(Cl)cc(Cl)cc2Cl)c1Cl,inactive
18,O=[N+]([O-])c1ccc2c(c1)S(=O)(=O)C=C2,inactive
19,CCCCCCCCc1ccc(-c2ccc(C(=O)O)cc2)cc1,inactive
20,CCN1/C(=C/C(C)=O)Sc2ccc(OC)cc21,inactive

row,SMILES,outcome
1,COc1ccc(/C=C/c2nc(NCCCN(C)C)c3ccccc3n2)cc1,inactive
2,CC(C)Cc1ccc([C@H](C)C(=O)O)cc1,inactive
3,O=C(/C=C/c1ccc(O)c(O)c1)OCCc1ccccc1,inactive
4,Nc1nc(SCc2ccc([N+](=O)[O-])cc2)c2ncn([C@@H]3O[C@H](CO)[C@@H](O)[C@H]3O)c2n1,inactive
5,CC12C(=O)OC(=O)C1(C)C1CCC2O1 (stereo not given),inactive
6,COc1ccccc1CN[C@@H]1CCCN[C@@H]1c1ccccc1,inactive
7,COc1cccc(OC)c1OCCNCC1COc2ccccc2O1 (stereo not given),inactive
8,CCOC(=O)N1CCN(/[N+]([O-])=N/Oc2ccc([N+](=O)[O-])cc2[N+](=O)[O-])CC1,inactive
9,CN(CCCOc1ccc(Cc2ccccc2)cc1)CCC(=O)O,inactive
10,CN(C)c1nc(N)c(C(=O)N=C(N)N)nc1Cl,inactive
11,CS(=O)(=O)c1ccc(-n2nc(C(F)(F)F)cc2-c2ccc(F)cc2)cc1,inactive
12,NS(=O)(=O)c1ccc(-n2nc(C(F)(F)F)cc2-c2ccc(Cl)cc2)cc1,inactive
13,CC1(C)CCC=[N+]1[O-],inactive
14,CN1CCc2cccc3c2C1Cc1ccc(O)c(O)c1-3 (stereo not given),inactive
15,CNCC[C@H](Oc1ccc(C(F)(F)F)cc1)c1ccccc1,inactive
16,CN(C)c1ccc(/C=C2\C(=O)Nc3ccccc32)cc1,inactive
17,Cc1cc2c(cc1Cl)N(C(=O)Nc1ccc(Oc3cccnc3C)nc1)CC2,inactive
18,COc1cc(OC)cc(-c2cc3cnc(N)nc3nc2NC(=O)NC(C)(C)C)c1,inactive
19,CC(=O)/C=C1\C(=O)N(C)c2ccccc21,inactive
20,O=C(O)CC[C@@H](C(=O)O)N1C(=O)c2ccccc2C1=O,inactive
